Bioassay records from PubChem.
Hits are enriched below; roughly 0.5% of the tested compounds scored in any of these assays.
LANA DNA inh – inhibitors of KSHV C-LANA binding to DNA, primary screen, biochemical, fluorescence polarization, FAM-LBS DNA, MBP-C-LANA, single point | Kaposi's sarcoma herpesvirus LANA C-terminal domain (residues 932-1162) DNA binding | inhibition, % at 9 µM | actives 0.078% (n = 340,000) | AID 504423, 2011;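 active = highest replicate inhibition at or above 60% at 9 µM, even if other replicates fall short; inactive = all replicates below 60% inhibition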;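 also: 0% = neutral control wells and 100% = 4 µM acridine orange control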
RTF Ca sens inh – cardiac RTF calcium sensitivity inhibitors, primary screen, biochemical, IANBD-TnC fluorescence, EC70 calcium. Troponin I, cardiac muscle (Homo sapiens) + Troponin T, cardiac muscle (Homo sapiens) + …. IANBD-labeled cardiac RTF, Ca2+ fluorescence. inhibition, % at 7.15 µM. actives 0.12% (n = 340,000);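 active = inhibition above the mean inhibition of all tested compounds plus 3 SD, cut at about 17% in these data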;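 also: assay run at fixed EC70 calcium of 1.6 mM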
RTF Ca sens act – cardiac RTF calcium sensitivity activators, primary screen, biochemical, IANBD-TnC fluorescence, EC20 calcium; IANBD-labeled TnC RTF fluorescence at EC20 calcium; 0% EC20 calcium, 100% full calcium; Troponin I, cardiac muscle (Homo sapiens) + Troponin T, cardiac muscle (Homo sapiens) + …; activation, % at 7.2 µM; actives 0.24% (n = 340,000);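 active = activation above the mean over all tested compounds plus 3 SD, cut at about 30% in these data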;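 also: rise in fluorescence read as greater calcium sensitivity of cardiac thin filaments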
Keap1 Nrf2 FP – Keap1-Nrf2 protein-protein interaction inhibitors, primary screen, biochemical, fluorescence polarization, single point. Kelch-like ECH-associated protein 1 (Homo sapiens), Q14145. Keap1 Kelch-Nrf2 peptide fluorescence polarization, 1536-well. inhibition, % at 9.4 µM. actives 0.15% (n = 340,000). AID 504523, 2011; in the data active = inhibition above about 12%;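 also: human Keap1 Kelch domain with fluorescein labeled Nrf2 9mer peptide probe; 0% = neutral control wells and 100% = peptide positive control; higher means more block of Keap1 binding to Nrf2 peptide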
Target sequence (Q14145 whole entry, looked up, the tested form may be a part): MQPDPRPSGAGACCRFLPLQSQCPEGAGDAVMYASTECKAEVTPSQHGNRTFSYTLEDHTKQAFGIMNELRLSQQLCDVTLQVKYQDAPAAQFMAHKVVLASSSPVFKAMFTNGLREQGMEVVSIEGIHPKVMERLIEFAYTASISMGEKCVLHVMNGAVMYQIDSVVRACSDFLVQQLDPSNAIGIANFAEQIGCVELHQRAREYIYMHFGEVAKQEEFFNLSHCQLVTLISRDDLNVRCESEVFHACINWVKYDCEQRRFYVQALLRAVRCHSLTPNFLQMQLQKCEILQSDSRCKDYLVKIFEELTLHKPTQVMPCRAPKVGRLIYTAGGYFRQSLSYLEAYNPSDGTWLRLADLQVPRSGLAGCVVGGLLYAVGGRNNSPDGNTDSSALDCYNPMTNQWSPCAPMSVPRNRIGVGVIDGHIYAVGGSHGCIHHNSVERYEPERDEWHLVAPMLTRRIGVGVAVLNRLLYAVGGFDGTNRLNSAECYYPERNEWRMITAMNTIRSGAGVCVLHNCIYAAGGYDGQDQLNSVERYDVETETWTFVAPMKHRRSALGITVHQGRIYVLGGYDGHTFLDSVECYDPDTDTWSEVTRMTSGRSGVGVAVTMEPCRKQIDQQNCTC
Keap1 Kelch bind – Keap1 Kelch domain binders by thermal stabilisation, dose response, biophysical, thermal shift, RT-PCR instrument, cherry-pick; shares compounds with Keap1 Nrf2 FP; delta Tm; active compounds read high; max delta Tm, degrees C; actives 8% (n = 400); in the data active = max delta Tm above about 0.48 degrees C
Dye-only ctr – Sypro Orange dye melt without protein, dose response, artefact control for Keap1-Nrf2 interaction inhibitor project, biochemical, thermal shift counterscreen, cherry-pick; shares compounds with Keap1 Nrf2 FP; Sypro Orange dye-only thermal melt, no protein, delta Tm; top dose 26 µM; delta Tm, degrees C (test concentration not listed); 140 tested, under 10 active; AID 651858, 2012;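 active = at highest dose tested, delta Tm positive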
Numbers without * were called inactive; i = inactive; / = no result given; + = active, no number; ! = not active in a repeat.

SMILES | LANA DNA inh | RTF Ca sens inh | RTF Ca sens act | Keap1 Nrf2 FP | Keap1 Kelch bind | others
COc1cccc(-c2noc(CCC(=O)NCCc3ccccc3)n2)c1 | -1 | -5 | 3 | -4 | /
O=C1CCCc2oc3c(cc(NS(=O)(=O)c4ccc5c6c(cccc46)C(=O)N5)c4ccccc43)c21 | 0 | -2 | 2 | 24* | 1.6*
COc1ccc(NC(=O)CSc2nnc(CCC(=O)Nc3ccc(C)c(Cl)c3)n2C)cc1 | 1 | -9 | 10 | 3 | /
CCc1ccc[n+](-c2[nH]c(=O)sc2/C=N/N=C(\[O-])c2ccncc2)c1 | 0 | -1 | 4 | 0 | /
CC[C@@]1(O)C(=O)OCc2c1cc1n(c2=O)Cc2cc3c(CN(C)C)c(O)ccc3nc2-1 | 131* | -222 | 221* | 78* | -0.08
O=C(NC1CCCCC1)c1cccc2c1C(=O)c1ccc(N3CCCC3)cc1S2(=O)=O | 1 | -10 | 24 | 2 | /
Oc1[nH]c2ccccc2c1N=Nc1ccccc1F | 41 | -281 | 282* | 21* | -0.1
CCOCCCn1c(=NC(=O)c2cccs2)c(C#N)cc2c(=O)n3cccc(C)c3nc21 | 14 | -16 | 22 | 13* | 0.24
O=C(OCc1ccc([N+](=O)[O-])cc1)c1cnc(Cl)c(Cl)c1 | -1 | 13 | -6 | -5 | /
O=S(=O)(Nc1ncccn1)c1ccc(NC(=S)NCc2cccnc2)cc1 | 1 | 10 | 2 | 17* | -0.18
CC(C)C1OC2(C)OC(=N)C1(C#N)C(C#N)(C#N)C2c1ccccc1 (stereo unspecified) | 94* | -28 | 10 | 21* | -0.06 | Dye-only ctr=-31
Cc1cc(NC(=O)CSc2nnc(-c3ccncc3)n2C)n(-c2ccccc2)n1 | 12 | -13 | 3 | 15* | -0.15 | Dye-only ctr=-22
C=CCn1c(Sc2ncc([N+](=O)[O-])s2)n[nH]c1=O | 2 | -4 | 3 | 19* | -0.09 | Dye-only ctr=-28
CC1=CC(=C2N=C(c3ccccc3)OC2=O)C=C(C)O1 | 1 | -6 | 2 | 17* | -0.13
CCC(C)(C)n1nnnc1C(c1cc2ccc(OC)cc2[nH]c1=O)N1CCc2ccccc2C1 (stereo unspecified) | 35 | -1 | -1 | 9.6* | -0.13 | Dye-only ctr=-24
Cc1ccc2cc(CN(CCCO)S(=O)(=O)c3ccccc3F)c(=O)[nH]c2c1C | -1 | 7 | -2 | -5 | /
CCCCCn1c(SCc2cccc(C)c2)nc2c1c(=O)[nH]c(=O)n2C | -1 | 4 | 2 | -3 | /
COc1ccc(Br)cc1/C=N/n1c(-c2ccccc2)n[nH]c1=S | 0 | 0 | -3 | -2 | /
COc1ccccc1NC(=O)c1ccc(Br)c(S(=O)(=O)N2CCCC2)c1 | -1 | -4 | -7 | 0 | /
Cc1ccccc1NC(=O)c1sc(NC(=O)C2CC2)nc1C | 12 | -2 | 2 | 28* | 0.01
CCCCCCn1c(=O)[nH]c2nc3cc(N)c(C)cc3nc2c1=O | 49 | i | 627* | 27* | 0.59 | Dye-only ctr=-21
CC(=O)c1cccc(NC(=O)COC(=O)Cc2ccc(Cl)cc2)c1 | 0 | -5 | -1 | 3 | /
O=[N+]([O-])c1ccc(N2CCN(S(=O)(=O)c3ccccc3)CC2)cc1 | -3 | -2 | -10 | -1 | /
OC(Cc1ccncc1)(c1ccccc1)c1ccccc1 | -1 | -7 | -1 | 28* | -0.11
COc1ccc2noc3c2c1C(=O)c1ccccc1-3 | 130* | i | + | 106* | 0.04 | Dye-only ctr=6.2*
SMILES | LANA DNA inh | RTF Ca sens inh | RTF Ca sens act | Keap1 Nrf2 FP | Keap1 Kelch bind | others
CCC1OC2(C)OC(=N)C1(C#N)C(C#N)(C#N)C2c1ccccc1 (stereo unspecified) | 63* | -17 | 15 | 31* | -0.08 | Dye-only ctr=-22
O=C1NC(c2ccc(Cl)c([N+](=O)[O-])c2)Nc2ccccc21 (stereo unspecified) | 0 | -5 | 4 | -7 | /
CCCSc1nnc2c(n1)OC(c1cccn1C)N(C(C)=O)c1ccccc1-2 (stereo unspecified) | -2 | 1 | -8 | 0 | /
CCOC(=O)C1=C(C)NC(C)=C(C(=O)OCC)C1c1ccc([N+](=O)[O-])s1 | 20 | / | / | 39* | -0.11
COc1ccc(NC(=O)Cc2ccsc2)cc1S(=O)(=O)N1CCOCC1 | 27 | -13 | 9 | 46* | -0.13
O=C(Cc1cccs1)N1CCN=C1SCc1ccc(Br)cc1 | 0 | -2 | 4 | -4 | /
c1ccc(-n2cnc3cc(NCc4ccco4)ccc32)cc1 | -1 | 3 | -1 | 1 | /
CN(C)CCNc1ccc2ncn3c4ccc(O)cc4c(=O)c1c23 | 114* | -185 | 170* | 38* | -0.13
CCOC(=O)COc1ccccc1C(=O)c1cnn(-c2ccccc2)c1 | 1 | -6 | 0 | -2 | /
COc1ccc(-c2nnn(CC(=O)N(CC3CCCO3)C(C(=O)NC(C)(C)C)c3ccco3)n2)cc1OC (stereo unspecified) | -2 | 0 | -5 | 0 | /
Cc1cc2nc3c(=O)[nH]c(=O)[nH]c3nc2c([N+](=O)[O-])c1N | 109* | -133 | 140* | 89* | 0.18 | Dye-only ctr=-27
Cc1cccc(NC(=O)CCN2CCCCC2)c1 | 16 | -2 | 0 | 32* | -0.1 | Dye-only ctr=-26
COc1cc2c3nnc(-c4ccc(F)cc4)c-3cn(Cc3ccc(F)cc3)c2cc1OC | 24 | -5 | 0 | 8 | /
Cc1cc2occ(CC(=O)N(C)CC(=O)Nc3ccccc3Cl)c2cc1C | 0 | 6 | -7 | 4 | /
COc1cc2c3nnc(-c4ccc(F)cc4)c-3cn(Cc3ccccc3)c2cc1OC | 2 | -9 | 7 | 16* | -0.16 | Dye-only ctr=-26
Cc1ccc2cc(CN(CCCO)S(=O)(=O)c3cccc4nsnc34)c(=O)[nH]c2c1C | -2 | -7 | 7 | 14* | -0.15 | Dye-only ctr=-34
CCOC(=O)c1c(=O)n(O)c2ccc(OC)cc2[n+]1[O-] | 26 | -17 | 26 | 19* | 0.01
CCCCc1ccc(/C(C)=N/Nc2cc(N3CCOCC3)nc(C)n2)cc1 | 0 | 4 | 6 | 1 | /
S=C1SCN(CC2CC2)CN1CC1CC1 | 33 | 4 | 4 | 33* | -0.15
